# Source: PubChem BioAssay AID1508602 (The Scripps Research Institute Molecular Screening Center, 2020)
# Where “and” joins values, the source holds several entries; their conditions need not be identical. Equal values may be shown once. About 6,800 (1%) of roughly 650,000 compounds were called active. No stated cut-off is given here; in the data, active means activation above about 4.9%; inactive means the rest. The sample as a whole holds a higher share of actives than the screen did. The source holds several records for some structures; these can differ, active in one and inactive in another.
# Molecular target: G-protein coupled receptor 151 (Homo sapiens) (UniProt Q8TDV0)
# Test: activates the human receptor GPR151, primary screen, cell-based, PathHunter beta-arrestin, luminescence (AID 1508602);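 further: 0% = median of compound wells and 100% = cells with positive control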
# Settings: PathHunter beta-arrestin GPR151 cells, at 11.2 µM, stronger effect = higher value
# Sequence of G-protein coupled receptor 151 (Homo sapiens) (Q8TDV0 whole entry, looked up): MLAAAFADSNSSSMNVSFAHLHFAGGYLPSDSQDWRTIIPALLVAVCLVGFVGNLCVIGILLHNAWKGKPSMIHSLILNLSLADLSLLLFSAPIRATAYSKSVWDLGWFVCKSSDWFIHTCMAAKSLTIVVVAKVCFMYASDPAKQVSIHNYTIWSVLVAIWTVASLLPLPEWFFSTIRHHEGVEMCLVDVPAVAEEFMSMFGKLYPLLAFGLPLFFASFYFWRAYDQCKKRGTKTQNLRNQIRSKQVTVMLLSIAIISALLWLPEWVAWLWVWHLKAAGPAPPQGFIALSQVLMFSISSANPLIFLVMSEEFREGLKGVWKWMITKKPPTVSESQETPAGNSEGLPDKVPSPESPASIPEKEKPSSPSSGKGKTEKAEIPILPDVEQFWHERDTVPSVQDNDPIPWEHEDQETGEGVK
row,SMILES,activation
1,Cc1ccccc1C(=O)NNC(=O)c1ccc(NC(=O)C(C)C)cc1,1.54% (inactive)
2,COc1ccc(OCCCC(=O)Nc2ccccc2)cc1,-0.655% (inactive)
3,COc1cccc(CC(=O)N2CCc3nc(COc4ccccc4)c4c(c3C2)CO[C@@H](C)C4)c1,4.35% (inactive)
4,Cc1ccc(N2C(=O)CC(N3CCN(C(c4ccccc4)c4ccccc4)CC3)C2=O)c(Br)c1 (centres undefined),-0.0796% (inactive)
5,CCOc1ccccc1CNn1c(-c2ccc(OC)cc2)nc2ccccc2c1=O,-1.68% (inactive)
6,CC1CCCN(CC(O)COc2ccc3c(c2)OCO3)C1 (centres undefined),-0.477% (inactive)
7,Cc1nc(-c2cccc(NC(=O)C3CC(=O)c4ccccc43)c2)cs1 (centres undefined),7.17% (active)
8,Cc1ccc(N2C(=O)NC(NC(=O)c3cccs3)(C(F)(F)F)C2=O)cc1 (centres undefined),1.1% (inactive)
9,COc1cccc(NC(=O)CN(C)S(=O)(=O)c2ccc3c(c2)SCC(=O)N3)c1,5.58% (active)
10,CCOC(=O)CSc1nc2sc(C(=O)OCC)c(C)c2c(=O)n1Cc1ccccc1,2.6% (inactive)
11,O=C1CCCN1CCn1cnc2c(NCc3nc4ccccc4[nH]3)nc(N3CCc4ccccc4C3)nc21,-1.26% (inactive)
12,COCCNC(=O)CCCNC(=O)Cn1cnc2sc(C)c(C)c2c1=O,1.23% (inactive)
13,CN(CC(=O)Nc1cccc2c1CCCC2)S(=O)(=O)c1ccc(Cl)cc1,5.67% (active)
14,CC12c3ccccc3C(c3ccccc31)C1C(=O)N(c3ccc(C(=O)O)cc3)C(=O)C12 (centres undefined),-0.384% (inactive)
15,CCCCNC(=O)C1(c2ccc(OC)cc2)CCOCC1,7.05% (active)
16,O=C(NCCc1c[nH]c2ccccc12)c1cccs1,-0.507% (inactive)
17,COc1ccc(-c2cc(-c3cccs3)nc3sc(C(N)=O)c(N)c23)cc1,-1.24% (inactive)
18,O=[N+]([O-])c1cccc(COC2=NS(=O)(=O)c3ccccc32)c1,0.739% (inactive)
19,COc1ccc(-c2noc(Nc3ccc(F)cc3)n2)cc1OC,-0.36% (inactive)
20,Cc1cccn2c(=O)c3cc(C(=O)NC4CCCCC4)c(=N)n(C4CCCCC4)c3nc12,5.92% (active)
21,COc1ccc(C(=O)CCNC(C(=O)O)C(C)O)cc1 (centres undefined),-0.172% (inactive)
22,COc1ccc(C2(C)NC(=O)N(CC(=O)Nc3ccc4ccccc4c3)C2=O)cc1 (centres undefined),5.16% (active)
23,Cc1cc(C)c(/C=C2\C(=O)Nc3ccccc32)[nH]1,-2.18% (inactive) and 5.18% (active)

row,SMILES,activation
1,COC(=O)c1oc2ccc(Br)cc2c1NC(C)=O,6.57% (active)
2,COC(=O)CN1C(=O)c2cccnc2Oc2ccc(C)cc21,-1.68% (inactive)
3,O=C(Nc1ccc2c(c1)C(=O)Nc1cc(Cl)ccc1O2)c1cccc(F)c1,-0.172% (inactive)
4,N#Cc1c(SCC(=O)Nc2ccc(Br)cc2)nsc1SCC(=O)Nc1ccc(Br)cc1,-0.245% (inactive)
5,C[C@@H](c1ccccc1)N1C(=O)[C@H]2[C@H]3[C@H](O)C=CC(=O)[C@@H]3CC[C@H]2C1=O,-1.71% (inactive)
6,O=C(COc1ccc(Cl)cc1Cl)NCc1nc(-c2ccccc2)no1,-1.12% (inactive)
7,Cc1cccc2c(C(=O)N3CCOCC3)cc(-c3ccccc3)nc12,0.152% (inactive)
8,CCOc1cc(CNCc2c(C(=O)O)n(CC)c3cc(OC)ccc23)ccc1OC,-1.01% (inactive)
9,COCCN1C(=O)CC(CC(=O)NCc2nc3ccccc3[nH]2)(c2ccccc2C)C1=O (centres undefined),6.75% (active)
10,CCCCNC(=O)C1CCC(=O)N1Cc1ccc(F)cc1 (centres undefined),1.65% (inactive)
11,O=C(Cc1ccc([N+](=O)[O-])cc1)Nc1cccc(Cl)c1,-0.456% (inactive)
12,COc1ccc(CN2CCNC(=O)C2CC(=O)N2CCCCC2)cc1OC (centres undefined),1.79% (inactive)
13,CCN(CC)C(=O)Cn1cnc2sc(C(=O)NCc3ccc(Cl)cc3)c(C)c2c1=O,0.437% (inactive)
14,C=CCN(c1ccc(C(=O)Nc2ccc(Br)c(Cl)c2)cc1)S(C)(=O)=O,0.888% (inactive)
15,NC(=O)c1c(NC(=O)CN(C(=O)c2ccco2)C2CCCC2)sc2c1CCCC2,3.42% (inactive)
16,CC(C)CNc1nc2c(c(=O)[nH]c(=O)n2C)n1CC(C)O (centres undefined),5.96% (active)
17,Cc1ccc(CNC(=O)CCC2CCCN(C(=O)c3cccc(-c4ccco4)c3)C2)o1 (centres undefined),-0.6% (inactive)
18,CCn1c(COc2ccccc2)nnc1Sc1ccc([N+](=O)[O-])cc1C=O,8.41% (active)
19,FC(F)Oc1ccccc1C1C=C(c2ccc(Cl)cc2)Nc2nnnn21 (centres undefined),-0.0148% (inactive)
20,COc1cccc(N2C(=O)C3CCCN3C2c2ccc(F)cc2)c1 (centres undefined),1.08% (inactive)
21,COc1cc(-c2coc3cc(O[C@@H]4O[C@H](CO)[C@@H](O)[C@H](O)[C@H]4O)c(OC)c(O)c3c2=O)cc(O)c1OC,8.99% (active)
22,CCOC(=O)c1c(-c2ccc(OC)cc2)oc2ccc(OC(=O)c3ccccc3OC)cc12,-0.167% (inactive)
23,COC(=O)C1=CN(CC2CCCO2)C=C(C(=O)OC)C1c1ccc(OC)c(O)c1 (centres undefined),1.3% (inactive)

row,SMILES,activation
1,COCCNC(=S)N1CCN(c2ccccc2OC)CC1,12.1% (active)
2,COc1ccc(C(=O)Nc2ccc(S(=O)(=O)NC(C)C)cc2)cc1,5.49% (active)
3,CCN(CC)C(=O)C1CCCN(c2cccc(C(=O)NCCc3ccc(OC)cc3)n2)C1 (centres undefined),5.87% (active)
4,O=C(Cc1cccs1)Nn1c(-c2cccc([N+](=O)[O-])c2)nc2ccccc2c1=O,5.65% (active)
5,CCOC(=O)c1sc(=S)n(-c2ccc(Br)cc2)c1N,-1.26% (inactive)
6,Cc1nc2ccccc2c(=O)n1-c1ccc(OC(F)(F)C(F)F)cc1,-0.339% (inactive)
7,COc1cccc(C(=O)Nc2ccc(N3CCCC3=O)cc2)c1,-9.98% (inactive)
8,CC(C)(C)C1(O)CC(=O)C(=O)NN1c1ccccc1 (centres undefined),-0.103% (inactive)
9,O=C(Nc1ccc(Br)cc1Cl)N1CCN(c2ncccn2)CC1,-0.59% (inactive)
10,COc1ccc(-c2c(C)oc3cc(OC)ccc3c2=O)cc1,0.167% (inactive)
11,CCCC1=C(C(=O)OCC)C(c2ccc(O)c(OC)c2)C(C#N)=C(N)O1 (centres undefined),2.22% (inactive)
12,COc1cc2nc(-c3ccc(N4CCOCC4)nc3)nc(Nc3ccc(NC(C)=O)cc3)c2cc1OC,0.834% (inactive)
13,CC(C)C[C@H]1NC(=O)[C@@H]2C[C@H](NCc3cc(F)ccc3F)CN2C1=O,-0.818% (inactive)
14,O=C(O)CNC(=O)/C=C\c1ccc(Cl)cc1,0.187% (inactive)
15,CCOC(=O)C1=C(C)N(c2ccc(C)cc2)C(=O)/C1=C\c1ccc(OC)cc1,-0.542% (inactive)
16,Cc1cccc(Nc2nc(-c3ccc(I)cc3)cs2)c1,-1.86% (inactive)
17,CC(C)(C)S(=O)(=O)Nc1nccnc1-c1ccc2c(c1)OCO2,-0.466% (inactive)
18,CCc1cc2c(=O)c(-c3ccc4c(c3)OCCCO4)coc2cc1OC,-0.907% (inactive)
19,CCCn1c(=N)c(C(=O)NC2CCCCC2)cc2c(=O)n3cccc(C)c3nc21,-0.974% (inactive)
20,COC(=O)c1cccc(-n2nnnc2SCC(=O)Nc2nc(C(C)(C)C)cs2)c1,-0.122% (inactive)
21,CC(=O)Nc1cccc(-c2csc(C)n2)c1,-0.0322% (inactive)
22,CCCNC(=O)c1ccc(Cl)cc1[N+](=O)[O-],1.13% (inactive)
23,Cc1cc(=O)[nH]c(SCC(=O)Nc2ccc(C(N)=O)cc2)n1,-0.979% (inactive)

row,SMILES,activation
1,CCOC(=O)C1=C(CC)OC(N)=C(C#N)C1c1ccc(C(F)(F)F)cc1 (centres undefined),5.43% (active)
2,O=C(Cn1nnc(-c2ccccc2)n1)N/N=C/c1c(O)ccc2ccccc12,1.41% (inactive)
3,COc1ccc(N2C(=O)C(=O)/C(=C(/O)c3ccccc3)C2c2ccc(Cl)cc2)cc1 (centres undefined),-0.225% (inactive)
4,CN(C)c1cc(Oc2ccc(=O)[nH]n2)nc(N(C)C)n1,0.738% (inactive)
5,COc1ccc(NC(=O)CN(c2cc(OC)ccc2OC)S(C)(=O)=O)c(OC)c1,0.777% (inactive)
6,COc1ccc(CNC(=O)NCc2ccsc2)cc1,-0.956% (inactive)
7,COc1ccc(/C(=N/C(N)=S)Nc2ccccc2)cc1,-0.629% (inactive)
8,CCOc1ccc(S(=O)(=O)N2CCN(c3ncccn3)CC2)c2cccnc12,3.78% (inactive)
9,COc1ccc(-n2c(SCC(=O)c3ccccc3)nc3sc4c(c3c2=O)CCCC4)cc1,-0.298% (inactive)
10,CC(C)CNC(=O)c1ccc(F)c(S(=O)(=O)N2CCOCC2)c1,1.07% (inactive)
11,COc1ccc(C2/C(=C(\O)c3ccc(F)cc3)C(=O)C(=O)N2CCCN2CCOCC2)cc1 (centres undefined),1.83% (inactive)
12,C(=N\N1CCN(c2ccccn2)CC1)/C1=C(N2CCOCC2)C(=C/c2ccccc2)/CC1,6.77% (active)
13,Cc1nc2ncnn2c(C)c1Cc1c(F)cccc1Cl,0.47% (inactive)
14,O=C1CC(N2CCN(Cc3ccccc3)CC2)C(=O)N1c1ccccc1F (centres undefined),-0.408% (inactive)
15,COc1cc(C=O)ccc1OCCOc1ccc(C=O)cc1OC,-1.4% (inactive)
16,Cc1ccccc1NC(=O)CCS(=O)(=O)c1ccc2c(c1)OCC(=O)N2,-0.0759% (inactive)
17,CCc1ccc(CN(C)C(=O)CC2(c3ccccc3Cl)CC(=O)N(C)C2=O)cc1 (centres undefined),0.519% (inactive)
18,CCc1ccc(S(=O)(=O)N2CCCC(C(=O)c3ccc(OC)c(OC)c3)C2)s1 (centres undefined),0.139% (inactive)
19,Cc1ccc(N2C(=O)CC(NCCc3ccccc3F)C2=O)cc1 (centres undefined),0.306% (inactive)
20,CCC(=O)Nc1cc(-c2ccco2)nn1-c1nc(CC)cc(=O)[nH]1,-0.772% (inactive)
